Most compounds without a hit are left out; they make up all but 5.5% or so of the library.
Six1-Eya2 inh = qHTS Assay for Inhibitors of the Six1/Eya2 Interaction; 360,000 tested, 0.56% active; Homeobox protein SIX1 (Homo sapiens) + Protein phosphatase EYA2 (Homo sapiens), …; activity change, % (test concentration not listed); AlphaScreen GST-Six1/His-Eya2 binding, biochemical; hits give low values; in the data active = activity change below about -65%; inconclusive = mostly about -30% to -63%; also: % is scaled to controls: 0 for no effect and ±100 for the full control effect
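AlphaScreen luminescence read after one hour at 37 °C in darkness. Pin-transferred compounds met GST-Six1 and His-Eya2 protein (5X stock 250 nM/500 nM) plus glutathione donor and Ni-chelate acceptor beads (5X, 50 ug/mL).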
CBFb-RUNX1 inh = qHTS Assay for Compounds Blocking the Interaction Between CBF-beta and RUNX1 for the Treatment of Acute Myeloid Leukemia. Runt-related transcription factor 1 (Homo sapiens) + Core-binding factor subunit beta …. AlphaScreen CBFb-His/RUNX1-biotin binding, biochemical. Potency, µM (top dose mostly 59.8 µM), inactives show at the top dose activity, negative = inhibition, hits mostly inhibitors. 230,000 tested, under 10 active; also: % of control where 0% means no effect
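Compounds were screened at multiple concentrations against a preformed CBF-beta(His)/RUNX1(biotin) complex (30 nM of each) for 15 min at room temperature, followed by 90 min with nickel and streptavidin beads and AlphaScreen reading.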
MBNL1 CUG block = qHTS Assay for Inhibitors of MBNL1-poly(CUG) RNA binding; Muscleblind-like protein 1 (Homo sapiens), Q9NR56; TR-FRET MBNL1-His/biotin-(CUG)12 binding, 665/545 ratio; Potency, µM (doses to about 57.5 µM), for inactives: at the top dose activity change, negative = inhibition, hits mostly inhibitors; 280,000 tested, 0.036% active; AID 2675, 2010; active = well fitted inhibition curve with a large enough effect in the signal ratio, with a control signal flat, not every such curve was filed as active; inconclusive = small, poorly fitted or top-dose-only effect, or effect the other way, or a change in a side signal; inactive = no such curve, though single readings can be large or run the other way; the % refers to the signal ratio; also: potency is read from the fitted curve at half-maximal effect; % is scaled to controls: 0 for no effect and ±100 for the full control effect
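Compounds (final 92 nM to 58 uM) are added to His-tagged MBNL1 and biotin-(CUG)12, then terbium anti-His antibody and streptavidin-XL665 (5 nM final). After 60 min at room temperature, the 665/545 nm ratio is read.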
RORg inh = qHTS for inhibitors of ROR gamma transcriptional activity; Drosophila S2 Gal4-RORgamma UAS-luciferase reporter, 20 h; 310,000 tested, 5.4% active; AID 2551, 2010; Potency, µM (titrated, usually from 53.6 µM), for inactives: at the top dose activity change, negative = inhibition, most hits filed as inhibitors; Nuclear receptor ROR-gamma (Mus musculus), P51450; also: potency is read from the fitted curve at half-maximal effect; % is scaled to controls: 0 for no effect and ±100 for the full control effect; nearly all actives have a fitted effect of over 60% in size
Target sequence (P51450 whole entry, looked up, the tested form may be a part): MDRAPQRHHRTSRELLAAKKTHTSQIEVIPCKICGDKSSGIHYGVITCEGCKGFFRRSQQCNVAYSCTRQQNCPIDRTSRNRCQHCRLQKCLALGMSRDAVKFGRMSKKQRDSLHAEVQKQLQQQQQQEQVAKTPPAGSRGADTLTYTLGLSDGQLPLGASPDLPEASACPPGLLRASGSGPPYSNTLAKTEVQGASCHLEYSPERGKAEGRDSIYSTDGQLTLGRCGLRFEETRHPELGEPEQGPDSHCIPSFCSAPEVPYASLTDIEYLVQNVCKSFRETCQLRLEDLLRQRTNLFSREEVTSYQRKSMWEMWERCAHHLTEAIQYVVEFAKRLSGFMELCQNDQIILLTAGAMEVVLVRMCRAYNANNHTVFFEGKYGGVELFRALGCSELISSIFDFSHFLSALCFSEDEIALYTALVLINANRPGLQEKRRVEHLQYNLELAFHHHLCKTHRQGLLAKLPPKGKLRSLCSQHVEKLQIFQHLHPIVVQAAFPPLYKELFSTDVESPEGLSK
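Drosophila Schneider cells stably carrying a metallothionein-driven Gal4 DBD–ROR gamma fusion and a UAS-Photinus luciferase reporter were exposed to compound for 1 hr, then induced with copper sulfate (700 uM final) for 20 hr at ambient temperature before luminescence reading.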
Gal4-VP16 FLuc = VP16 counterscreen qHTS for inhibitors of ROR gamma transcriptional activity; Drosophila S2 Gal4-VP16 UAS-luciferase, luminescence, 20 h; Potency, µM (top dose mostly 53.6 µM), for inactives: top-dose activity, negative = inhibition, hits mostly inhibitors; 310,000 tested, 3.5% active;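 also: Gal4-VP16 expression switched on by copper sulfate through the metallothionein promoter; potency is read from the fitted curve at half-maximal effect; % is scaled to controls: 0 for no effect and ±100 for the full control effect; nearly all actives have a fitted effect of over 50% in size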
CtBP-E1A inh = qHTS Assay for Inhibitors of the CtBP/E1A Interaction | CtBP / adenovirus E1A interaction (AlphaScreen) | AlphaScreen GST-E1A/His-CtBP binding, 1536-well; hits give low values | activity change, % (test concentration not listed) | 340,000 tested, 0.49% active; in the data active = activity change below about -65%; inconclusive = mostly about -30% to -63%; also: % is scaled to controls: 0 for no effect and ±100 for the full control effect
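Protein mix (5X: 125 nM each GST-E1A, His-CtBP) was incubated with pinned compound 2 h at 37 deg C in dark, in 50 mM Tris pH 8.0 buffer with 300 mM NaCl. Glutathione donor and nickel acceptor beads followed; AlphaScreen signal read after 1 h.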
Starred values were filed as active, the others as inactive; ? = inconclusive; · = no result shown; [ ] = another dose, or the depositor's remark. Unless noted, calls follow the shape of the dose curve; as a rule, active = well fitted curve in the direction sought with a large enough effect; inconclusive = small, poorly fitted or top-dose-only effect, or another doubt; inactive = no such curve, though single readings can be large; an effect the other way counts as inactive or inconclusive.

SMILES | Six1-Eya2 inh | CBFb-RUNX1 inh | MBNL1 CUG block | RORg inh | Gal4-VP16 FLuc | CtBP-E1A inh
CN(C)/C=C/C(=O)c1ccc(Cl)cc1 | 3.2 | -4.6% | 10.1% | ? | -99.0% | 6.1
N#C/C(=C(/O)c1cccs1)c1nnc2n1CCCCC2 | 5.6 | 9.6% | 0.0% | 10µM* | ? | -0.2
O=S(=O)(c1ccccc1)N1CCC2(CC1)CN(C(c1ccccc1)c1ccccc1)C2 | · | · | · | 10.6% | -10.4% | ·
COc1ccc(C)cc1NC(=O)CSc1ccc(-c2ccccn2)nn1 | -82.6* | · | 0.1% | 16.8% | 2.4% | -85.1*
Clc1cccc(Nc2nnc(-c3ccccc3)c3ccccc23)c1 | · | 26.1% | · | -31.4% | 5.4% | ·
COc1ccc(NC(=S)Nc2cc(-c3ccccc3)[nH]n2)cc1Cl | -27.9 | -6.2% | -14.0% | 2.82µM* | 2µM* | -14.3
CC(=O)Nc1ccc(NC(=O)CS(=O)(=O)c2cn(CC(=O)N3CCCC3)c3ccccc23)cc1 | -2.9 | · | -5.1% | 3.4% | -0.8% | 4.4
CCN(CC)CCCNc1nc(-c2ccccc2)nc2ccccc12 | -5.7 | 0.4% | 5.4% | -31.4% | -8.1% | 8.1
C=CCc1ccc(O)c(-c2ccc(O)c(CC=C)c2)c1 | -2.3 | 18.2% | 19.7% | ? | 22.4µM* | -6.1
CCCOC(=O)c1ccc(Oc2cn[nH]c2-c2ccc(OCC)cc2O)cc1 | -8.6 | 3.5% | -6.8% | 10µM* | ? | -0.1
O=C(Nc1ncc(Cc2cc(Cl)ccc2Cl)s1)c1ccc([N+](=O)[O-])cc1 | -5.2 | -6.9% | -7.9% | 1µM* | 4.47µM* | -20.7
O=C(Nc1nnc(-c2ccc(Cl)s2)o1)C1CCCCC1 | 16.0 | · | · | · | · | 18.2
Cc1ccc(NC(=O)c2ncn(CC(=O)N3CCN(c4ccccn4)CC3)n2)cc1C | 0.0 | · | · | · | · | 3.1
Cc1cc(C)c(S(=O)(=O)Nc2ncn[nH]2)cc1C | 4.2 | · | 1.1% | -12.4% | 18.3% | 3.4
CCCNC(=S)N(Cc1ccccc1)Cc1nc2ccccc2c(=O)[nH]1 | 2.5 | -6.5% | -6.4% | 12.6µM* | ? | -13.7
NCCCC[C@H]1CNC(=S)N1CC1CCCCC1 | 1.5 | 10.4% | 1.7% | -7.0% | 3.6% | -0.1
COc1cc(OC)c(NC(=O)CN(C)S(=O)(=O)c2ccc(-c3ccc(=O)[nH]n3)s2)cc1Cl | -70.6* | · | ? | 4.8% | 2.5% | ·
CO[C@@H]1COC(=O)[C@H]2CCCN2C(=O)C/C=C\[C@@H](C)[C@H](OC)COC(=O)[C@H]2CCCN2C(=O)C/C=C\[C@H]1C | · | 2.7%[13.1 µM] | · | -14.5%[10 µM] | 3.6%[10 µM] | ·
CCNC(=O)C1(C)CCCN(C(=O)c2ccc(OC)c(F)c2)C1 (stereo unspecified) | 7.2 | · | · | · | · | 4.3
COc1ccc2[nH]cc(CCNc3ccnc(-c4cccnc4)n3)c2c1 | · | · | · | 1.3% | -3.9% | ·
Fc1ccccc1NC(=S)NCCc1ccc(Cl)cc1 | 1.7 | · | -2.9% | 8.91µM* | ? | 7.7
COC(=O)c1ccc(CSc2nc(C)nc3sc(C)c(C)c23)o1 | -0.4 | 4.5% | -18.0% | ? | 3.98µM* | 6.7
CC(=O)c1ccc(OC(=O)CCc2nc3ccccc3s2)cc1 | -11.8 | -1.0% | -2.3% | ? | 15.7% | -6.8
CCn1c(-c2ccco2)n[nH]c1=S | -2.2 | 7.6% | 3.6% | 15.8µM* | ? | 3.3

Source: PubChem
